Data from PubChem BioAssay (NCATS).
Results filed as inconclusive are left out. Activity calls are given as the source filed them. Calls follow the shape of the dose curve; as a rule, active = well fitted curve in the direction sought with a large enough effect; inconclusive = small, poorly fitted or top-dose-only effect, or another doubt; inactive = no such curve, though single readings can be large; an effect the other way counts as inactive or inconclusive.

Tests used:
[1] = qHTS of pediatric cancer cell lines to identify multiple opportunities for drug repurposing: Primary screen for SK-N-MC cells (AID 1347093); also: series mostly up to about 46 µM
Outline: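 Metabolically active cells were quantified by ATP-dependent luminescence (CellTiter-Glo, 15 min at room temperature) following 48 h treatment. Cells had been plated at 500-1,000 per well and settled for 5 h beforehand.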

[2] = qHTS of pediatric cancer cell lines to identify multiple opportunities for drug repurposing: Primary screen for BT-37 cells (AID 1347094); also: series mostly up to about 57 µM
Outline: (§1)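 Primary screen of approved and investigational compounds on cells in growth media at 37 degrees C, 5% CO2. MIPE set at 11-point and NPC set at 8-point dilutions; viability scored by ATP-based luminescence at 48 hours.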

[3] = qHTS of pediatric cancer cell lines to identify multiple opportunities for drug repurposing: Primary screen for NB-EBc1 cells (AID 1347095)
Outline: as §1

[4] = qHTS of pediatric cancer cell lines to identify multiple opportunities for drug repurposing: Primary screen for U-2 OS cells (AID 1347096); also: nearly all actives have a fitted effect of over 50% in size
Outline: (§2)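 Viability after 48 h compound treatment at 37C, 500-1,000 cells/well, read as ATP luminescence with CellTiter-Glo. Primary screens used 11-point (MIPE, 0.78 nM-46 µM) or 8-point (NPC, 0.59 nM-46 µM) final concentrations; follow-up screens used 11-point dilutions.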

[5] = qHTS of pediatric cancer cell lines to identify multiple opportunities for drug repurposing: Primary screen for Saos-2 cells (AID 1347097); also: nearly all actives have a fitted effect of over 40% in size
Outline: as §1

[6] = qHTS of pediatric cancer cell lines to identify multiple opportunities for drug repurposing: Primary screen for SK-N-SH cells (AID 1347098);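 also: DMSO served as neutral control and bortezomib at 2.3 µM as positive control; nearly all actives have a fitted effect of over 65% in size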
Outline: (§3)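 Cells (500-1,000/well) rested 5 h, then received compounds for 48 h; metabolically active cells were measured by CellTiter-Glo luminescence. Final concentrations spanned up to 46 µM (MIPE, 11-point) or 0.59 nM-46 µM (NPC, 8-point) in primary screens, 11-point in follow-ups.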

[7] = qHTS of pediatric cancer cell lines to identify multiple opportunities for drug repurposing: Primary screen for NB1643 cells (AID 1347099); also: nearly all actives have a fitted effect of over 50% in size
Outline: as §1

[8] = qHTS of pediatric cancer cell lines to identify multiple opportunities for drug repurposing: Primary screen for LAN-5 cells (AID 1347100)
Outline: as §2

[9] = qHTS of pediatric cancer cell lines to identify multiple opportunities for drug repurposing: Primary screen for BT-12 cells (AID 1347101); also: nearly all actives have a fitted effect of over 25% in size
Outline: as §3

[10] = qHTS of pediatric cancer cell lines to identify multiple opportunities for drug repurposing: Primary screen for Rh18 cells (AID 1347102); also: nearly all actives have a fitted effect of over 65% in size
Outline: as §2

Measured: Potency

CCCC(CCC)(C(=O)OCC)C(=O)OCC
inactive: all assays above

Cc1ccc(Cl)c(OCC(O)CNC(C)(C)C)c1 (centres undefined)
inactive: all assays above

CC(=O)Nc1ccc(S(=O)(=O)Nc2cc(C)on2)cc1
inactive: all assays above

Nc1ncnc2c1ncn2Cc1c(F)cccc1Cl
inactive: all assays above

C[C@H]1C[C@H](O)c2ccsc2S1(=O)=O
inactive: all assays above

CC(C)OC(=O)c1cc2c(OCC(O)CNC(C)(C)C)cccc2[nH]1 (centres undefined)
inactive: all assays above

COc1ccc(CCC(C)=O)cc1
inactive: all assays above

O=C(c1ccccc1)c1ccccc1
inactive: all assays above

COc1cc(C=O)ccc1O
inactive: all assays above

CC(C)(C)c1ccc(C(=O)CCCCl)cc1
inactive: all assays above

Cc1onc(-c2ccccc2)c1C(=O)Cl
inactive: all assays above

CC(C)(C)C(O)/C=C/c1ccc2c(c1)OCO2 (centres undefined)
inactive: all assays above

CCCCCN(CCCOC)C(=O)C(CCC(=O)O)NC(=O)c1ccc(Cl)c(Cl)c1 (centres undefined)
inactive: all assays above

Cc1c(N)cccc1C(F)(F)F
inactive: all assays above

CN1CC(=O)N2[C@H](c3ccc4c(c3)OCO4)c3[nH]c4ccccc4c3C[C@@H]2C1=O
inactive: all assays above

CC(C)C(=O)Nc1cccc(C(F)(F)F)c1
not listed: [9]
inactive: all other assays above

CN1Cc2cc(C(=O)N3CCC(C4CCNCC4)CC3)ccc2N[C@@H](CC(=O)O)C1=O
inactive: all assays above
